Only some compounds are listed: those with a hit (about 1.7% of all), similar ones and a draw of the others.
FGF22 binding-1: shifts melting point of recombinant human FGF22; Q9HCT0; recombinant FGF22 thermal shift, SYPRO orange fluorescence; percent of sucrose octasulfate shift, DMSO zero; activity (Tm shift, normalised), % at 9.99 µM; 1.5% of 340,000 active; AID 651658;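 active means mean Tm shift, scaled 0 neutral to 100 positive control, at about 1.3% or above, every replicate too, limit read from the data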
Target sequence (Q9HCT0 whole entry, looked up): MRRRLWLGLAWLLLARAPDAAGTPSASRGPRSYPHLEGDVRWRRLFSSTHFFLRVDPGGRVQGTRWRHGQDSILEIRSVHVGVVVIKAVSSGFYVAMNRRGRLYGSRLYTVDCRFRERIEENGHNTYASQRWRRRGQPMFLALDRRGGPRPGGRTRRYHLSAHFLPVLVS
Vif inh: blocks HIV Vif function; HEK293T cells, Vif self-association by quenched fluorescence, imaging, 24 h; inhibition, % at 7.49 µM; 0.35% of 340,000 active; in the data active means inhibition above about 50%, passing the limit was not always enough
F508del corr: correctors of CFTR F508del function in bronchial epithelial cells; CFBE cells, YFP halide quenching; stimulated with forskolin plus potentiator P3; % fluorescence drop versus neutral controls; activity (quench increase), % at 7.58 µM; 0.36% of 350,000 active;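 active means mean added fluorescence quench of at least 8% versus neutral control, with both replicates also reaching 8%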;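 further: cells transiently co-express mutant CFTR-F508del with the halide-sensitive YFP; corrector assay measuring rescue of mutant channel to the surface after 24 h compound exposure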
FGF22 binding-2: binds human FGF22 shifting its melting temperature; shares compounds with FGF22 binding-1; recombinant FGF22 thermal shift, SYPRO orange fluorescence; thermal shift activity, °C (ΔTm) at 38 µM; 2% of 1,000 active; AID 720646;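 active means fitted rise in melting shift crosses a set limit at or below the top valid dose tested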
SYPRO no-protein: counter-screen for FGF22 binders: compound-only thermal shift, no protein | shares compounds with FGF22 binding-1 | compound-only SYPRO orange thermal shift counter-screen | AC50, µM (series often up to 38 µM) | 2% of 1,000 active | AID 743019;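 active means rising signal whose fitted curve reaches the 0.54 level within the top valid dose, showing a melting point, actives reach about 13 µM in these data; inactive means the rest, including activity in the opposite direction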; further: value is where the raw curve crosses a fixed level and not half-maximal
* hit, by the source's call; i = inactive; ? = inconclusive; nt = no result given; [ ] = remark or other dose.

SMILES	FGF22 binding-1	Vif inh	F508del corr	FGF22 binding-2	SYPRO no-protein
O=C(Nc1cccc(F)c1)N[C@H]1CC[C@@H](CCn2cc(Cc3ccccc3)nn2)O[C@H]1CO	0.5	nt	-1.5	nt	nt
COc1ccc(NC(=O)c2ccc(NC(=O)c3cccs3)cc2)cc1	0.1	nt	-2.4	nt	nt
Cc1noc(C)c1NC(=O)Nc1ccc2c(c1)C(=O)N([C@@H](C)CO)C[C@H](C)[C@H](CN(C)S(C)(=O)=O)O2	0.2	nt	3.0	nt	nt
Cc1cc(C(=O)Nc2cccc3c2O[C@@H](CN(C)C(=O)NC2CCCCC2)[C@H](C)CN([C@@H](C)CO)C3=O)n(C)n1	-0.2	nt	-2.0	nt	nt
CC(C)(C)NC(=O)N1CCC(CO)(Cc2ccccc2Cl)CC1	1.5*	1.5	3.6	-0.031	i
O=C(c1cccnc1)C1CCCN(Cc2nc(Cc3ccccc3F)no2)C1 (configuration not stated)	0.1	?	-0.1	nt	nt
COc1ccc(/C=C/C(=O)NC(C)CCc2ccccc2)cc1 (configuration not stated)	nt	-6.0	nt	nt	nt
COc1cccc(S(=O)(=O)N2C[C@@H]3N[C@H](C2)C3c2ccc(-c3ccccc3C)cc2)c1 (some centres not stated)	nt	nt	-1.4	nt	nt
COc1ccc(C(=O)N2c3ccccc3C=CC2C#N)cc1 (configuration not stated)	0.2	0.2	0.3	nt	nt
COCC#Cc1ccc2c(c1)O[C@H](CN(C)C(=O)c1ccccc1)[C@@H](C)CN([C@@H](C)CO)S2(=O)=O	8.3*	nt	0.1	0.172[42 µM]	i
CCCC(=O)Nc1ccc2c(c1)C(=O)N(C)[C@H]1CC[C@H](CC(=O)Nc3ccccc3OC)O[C@@H]1CO2	-0.2	nt	-2.6	nt	nt
COC1CCN(Cc2cn(Cc3ccccc3)nc2-c2cc3ccccc3o2)CC1	-0.1	-3.0	-0.2	nt	nt
Cc1noc(C)c1NC(=O)Nc1ccc2c(c1)C(=O)N([C@@H](C)CO)C[C@@H](C)[C@@H](CN(C)Cc1ccc3c(c1)OCO3)OCCCC[C@H](C)O2	-0.1	nt	0.4	nt	nt
COc1ccc2nc(C)cc(Nc3ccc(C)cc3)c2c1	-0.1	6.3	-0.2	nt	nt
C/C=C/c1ccc([C@@H]2[C@@H](CO)N(C(C)=O)C23CN(C(=O)NC2CCCCC2)C3)cc1	-0.3	nt	-0.9	nt	nt
Cc1ccc(S(=O)(=O)Nc2cccc3c2O[C@@H](CN(C)Cc2ccccc2)[C@@H](C)CN([C@@H](C)CO)C3=O)cc1	0.0	nt	-0.6	nt	nt
Cc1cccnc1NC(=O)CCCN1C(=O)c2ccccc2C1=O	17.1*	16.6	-3.2	0.217	i
Cc1noc(C)c1NC(=O)N(C)C[C@H]1OCCCC[C@H](C)Oc2ccc(NS(=O)(=O)c3ccc(Cl)cc3)cc2C(=O)N([C@H](C)CO)C[C@@H]1C	nt	nt	-2.0	nt	nt
NC(=O)Nc1ccc(C(=O)OCC(=O)NCc2ccc3c(c2)OCO3)cc1	0.1	7.7	-0.2	nt	nt
CCCNC(=O)N1[C@H](CO)[C@H](c2ccccc2)C12CN(C(=O)CC)C2	0.1	nt	-1.4	nt	nt
CN(C)CC(=O)Nc1ccc2c(c1)[C@@H]1C[C@@H](CC(=O)NCc3cc(F)ccc3F)O[C@H](CO)[C@@H]1O2	0.1	nt	-0.4	nt	nt
COc1cc2c(c(OC)c1OC)-c1ccc(SC)c(=O)cc1C(N)CC2 (configuration not stated)	-0.4	-4.8	-1.5	nt	nt
C[C@@H]1CCCCO[C@@H](CN(C)Cc2ccc(Cl)c(Cl)c2)[C@H](C)CN([C@@H](C)CO)C(=O)c2cc(NC(=O)Nc3ccc(C(F)(F)F)cc3)ccc2O1	0.0	nt	-2.1	nt	nt
COC(=O)CN1C(=S)N(c2ccc(Cl)cc2)C(=O)C1CC(=O)Nc1ccc(F)cc1 (configuration not stated)	1.9*	-2.4	nt	-0.156	i
Cc1ccc(S(=O)(=O)N(C)/N=C/c2ccc(N(C)C)cc2)cc1	20.4*	18.4	0.5	0.158	i
SMILES	FGF22 binding-1	Vif inh	F508del corr	FGF22 binding-2	SYPRO no-protein
O=C(NCC[C@H]1CC[C@H](NC(=O)C2CCOCC2)[C@H](CO)O1)Nc1ccc(Cl)cc1	nt	nt	-1.3	nt	nt
COc1ccc(C(=O)N=c2sc3ccccc3n2C)cc1OC	1.6*	-7.7	1.1	0.202	i
CN1C(=O)c2cc(NC(=O)c3ccccc3Cl)ccc2OC[C@H]2O[C@H](CC(=O)NCC(F)(F)F)CC[C@H]21	0.0	nt	nt	nt	nt
C[C@@H]1CN([C@H](C)CO)C(=O)c2cc(NS(=O)(=O)c3cccs3)ccc2O[C@@H](C)CCCCO[C@H]1CN(C)CC1CC1	0.0	nt	0.9	nt	nt
CCCC(=O)Nc1ccc2c(c1)C(=O)N(C)[C@H]1CC[C@@H](CC(=O)NCCc3ccccc3)O[C@H]1CO2	0.0	nt	-1.5	nt	nt
O=C(c1ccccn1)N1C[C@H]2[C@@H](c3ccccc31)[C@@H](CO)N2C(=O)c1ccccn1	11.2*	nt	3.9	-0.005[42 µM]	i
COc1cc(C)ccc1NC(=O)Cc1csc(NC(=O)Nc2ccccc2OC)n1	1.6*	-6.2	-4.2	0.096	i

High-throughput results from PubChem BioAssay.
